Where a name gives a salt, the structure may show the parent alone. ± gives the standard deviation or the standard deviation of the averaged measurements.
The compounds below were run on Danio rerio Tg(wt1b:EGFP) embryo, pronephros (assay: glomerular separation, fold change vs DMSO control; higher = glomeruli further apart (abnormal)). Conditions: 25 µM; exposure: 24-48 hpf.
How it was run: (§1)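 Each feature value is a fold change relative to the mean of same-day DMSO-treated embryos. Embryos of the Tg(wt1b:EGFP) zebrafish line, dechorionated, received 25 μM compound in 0.5% DMSO from 24 to 48 hpf at 28.5°C, in HEPES-buffered E3 with 0.003% PTU. Distances and angles were computed by a Fiji macro from 16 manually set reference points on maximum projections of dorsal pronephros images, and values beyond 2 SD of the feature mean were removed.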
In the case of `CCOC(=O)C1=C(C)NC(C)=C(C(=O)OCC)C1c1ccccc1/C=C/C(=O)OC(C)(C)C` [Lacidipine], the glomerular separation is reported as 6.82 ± 2.2.
In the case of `COc1cc(NS(=O)(=O)c2ccc(N)cc2)nc(OC)n1` [Sulfadimethoxine], the glomerular separation is reported as 1.02 ± 0.48.
Work on `CN1C(C(=O)Nc2ccccn2)=C(O)c2sccc2S1(=O)=O` [Tenoxicam] yielded a glomerular separation of 0.97 ± 0.16.
Work on `Cc1ncc([N+](=O)[O-])n1CCO` [Metronidazole] yielded a glomerular separation of 1.1 ± 0.31.
`CCCCN(CCCC)CCCOC(=O)c1ccc(N)cc1` [Butacaine] gave a glomerular separation of 0.928 ± 0.47.
`CC(Oc1ccccc1)C(=O)N[C@@H]1C(=O)N2[C@@H]1SC(C)(C)[C@@H]2C(=O)O` (stereo partly specified) [Phenethicillin potassium salt] was tested, and the glomerular separation was 0.88 ± 0.24.
`Cc1ccc(N(CC2=NCCN2)c2cccc(O)c2)cc1` [Phentolamine hydrochloride] was tested, and the glomerular separation was 1.13 ± 0.33.
Work on `CC(=O)SCC(Cc1ccccc1)C(=O)NCC(=O)OCc1ccccc1` (stereo unspecified) [Racecadotril] yielded a glomerular separation of 1.45 ± 0.84.
With `N=C(N)NC(=N)NCCc1ccccc1` [Phenformin hydrochloride] the glomerular separation was 0.95 ± 0.25.
In the case of `CC(C)NC(=N)NC(=N)Nc1ccc(Cl)cc1` [Proguanil hydrochloride], the glomerular separation is reported as 1.2 ± 0.52.
`CN(C)CCC(c1ccccc1)c1ccccn1` (stereo unspecified) [Pheniramine maleate] showed a glomerular separation of 0.928 ± 0.19.

The compounds below were run on Danio rerio Tg(wt1b:EGFP) embryo, pronephros (assay: glomerular width (mean of left and right), fold change vs DMSO control; higher = wider glomerulus). Conditions: 25 µM; exposure: 24-48 hpf.
How it was run: as §1
For `CCN1CCN(C(=O)N[C@@H](C(=O)N[C@@H]2C(=O)N3C(C(=O)O)=C(CSc4nnnn4C)CS[C@H]23)c2ccc(O)cc2)C(=O)C1=O` [Cefoperazone dihydrate], the glomerular width was 1.01 ± 0.086.
`CN(C)/N=N/c1[nH]cnc1C(N)=O` [Dacarbazine] gave a glomerular width of 0.991 ± 0.037.
Work on `Cn1c(=O)c2c(ncn2CC(=O)O)n(C)c1=O` [Acefylline] yielded a glomerular width of 1 ± 0.029.
For `CC(=O)N(CC(O)CO)c1c(I)c(C(=O)NCC(O)CO)c(I)c(C(=O)NCC(O)CO)c1I` (stereo unspecified) [Iohexol], the glomerular width was 0.963 ± 0.072.
`O=c1[nH]c(=O)n(C2CCCO2)cc1F` (stereo unspecified) [Tegafur] showed a glomerular width of 1.05 ± 0.057.
With `COCC1=C(C(=O)OC(C)OC(=O)OC(C)C)N2C(=O)[C@@H](NC(=O)/C(=N\OC)c3csc(N)n3)[C@H]2SC1` (stereo partly specified) [Cefpodoxime proxetil] the glomerular width was 0.893 ± 0.055.
`CC(=O)c1ccc(S(=O)(=O)NC(=O)NC2CCCCC2)cc1` [Acetohexamide] gave a glomerular width of 1.05 ± 0.023.
Compound `CCOC(=O)C(C)(C)Oc1ccc(Cl)cc1` [Clofibrate] has a glomerular width of 0.608 ± 0.044.
Compound `NNc1nncc2ccccc12` [Hydralazine hydrochloride] has a glomerular width of 1.04 ± 0.041.
In the case of `CN[C@H](CC(C)C)C(=O)N[C@H]1C(=O)N[C@@H](CC(N)=O)C(=O)N[C@H]2C(=O)N[C@H]3C(=O)N[C@H](C(=O)N[C@H](C(=O)O)c4cc(O)cc(O)c4-c4cc3ccc4O)[C@H](O)c3ccc(c(Cl)c3)Oc3cc2cc(c3O[C@@H]2O[C@H](CO)[C@@H](O)[C@H](O)[C@H]2O[C@H]2C[C@](C)(N)[C@H](O)[C@H](C)O2)Oc2ccc(cc2Cl)[C@H]1O` [Vancomycin hydrochloride], the glomerular width is reported as 0.978 ± 0.033.
`COc1ccc(-c2cc(=S)ss2)cc1` [Anethole-trithione] gave a glomerular width of 0.886 ± 0.027.
In the case of `Cc1onc(-c2c(F)cccc2Cl)c1C(=O)N[C@@H]1C(=O)N2[C@@H]1SC(C)(C)[C@@H]2C(=O)O` [Flucloxacillin sodium], the glomerular width is reported as 0.989 ± 0.024.
Compound `CCCC1C(=O)N2C(N(C)C)=Nc3ccc(C)cc3N2C1=O` (stereo unspecified) [Azapropazone] has a glomerular width of 0.984 ± 0.022.
`CCC(=O)OCC(=O)[C@@]1(OC(=O)CC)[C@H](C)C[C@H]2[C@H]3[C@H]([C@@H](O)C[C@@]21C)[C@@]1(C)C=CC(=O)C=C1C[C@H]3Cl` [Alclometasone dipropionate] gave a glomerular width of 1.23 ± 0.026.
For `CN(C)[C@@H]1C(O)=C(C(N)=O)C(=O)[C@@]2(O)C(O)=C3C(=O)c4c(O)cccc4[C@@](C)(O)[C@H]3[C@H](O)[C@@H]12` [Oxytetracycline dihydrate], the glomerular width was 0.955 ± 0.036.
`NC[C@H]1O[C@H](O[C@H]2[C@H](O)[C@@H](O[C@H]3O[C@H](CO)[C@@H](O)[C@H](N)[C@H]3O)[C@H](N)C[C@@H]2N)[C@H](N)C[C@@H]1O` [Tobramycin] was tested, and the glomerular width was 0.94 ± 0.056.
In the case of `CC1(C)S[C@@H]2[C@H](NC(=O)[C@H](N)c3ccccc3)C(=O)N2[C@H]1C(=O)O` [Ampicillin trihydrate], the glomerular width is reported as 1.03 ± 0.016.
`CN1CCC(OC(c2ccccc2)c2ccccc2)CC1` [Diphenylpyraline hydrochloride] was tested, and the glomerular width was 1.07 ± 0.053.
Compound `C[C@]12CCC(=O)C=C1CC[C@@H]1[C@@H]2[C@@H](O)C[C@@]2(C)[C@H]1CC[C@]2(O)C(=O)CO` [Hydrocortisone base] has a glomerular width of 1.16 ± 0.081.
With `CN(C(=O)C(Cl)Cl)c1ccc(OC(=O)c2ccco2)cc1` [Diloxanide furoate] the glomerular width was 0.777 ± 0.037.
In the case of `CCC1(c2ccccc2)C(=O)NCNC1=O` [Primidone], the glomerular width is reported as 1.0079 ± 0.00034.
For `Cc1nnc(SCC2=C(C(=O)O)N3C(=O)[C@@H](NC(=O)Cn4cnnn4)[C@H]3SC2)s1` [Cefazolin sodium salt], the glomerular width was 1.072 ± 0.008.
Work on `CCN(CC)C(C)CN1c2ccccc2Sc2ccccc21` (stereo unspecified) [Ethopropazine hydrochloride] yielded a glomerular width of 1.03 ± 0.035.
Compound `CN(C)CC/C=C1\c2ccccc2CSc2ccccc21` [Dosulepin hydrochloride] has a glomerular width of 0.981 ± 0.048.
For `CC(=O)[C@H]1CC[C@H]2[C@@H]3CCC4=CC(=O)CC[C@]4(C)[C@H]3CC[C@]12C` [Progesterone], the glomerular width was 0.873 ± 0.086.
`O=C1CN(/N=C/c2ccc([N+](=O)[O-])o2)C(=O)N1` [Nitrofurantoin] gave a glomerular width of 1.04 ± 0.012.
`CC1(C)O[C@@H]2C[C@H]3[C@@H]4C[C@H](F)C5=CC(=O)C=C[C@]5(C)[C@H]4[C@@H](O)C[C@]3(C)[C@]2(C(=O)CO)O1` [Flunisolide] gave a glomerular width of 1.21 ± 0.018.
Compound `CN(C)c1nc(N(C)C)nc(N(C)C)n1` [Altretamine] has a glomerular width of 0.923 ± 0.011.
Work on `Cn1c([N+](=O)[O-])cnc1COC(N)=O` [Ronidazole] yielded a glomerular width of 0.99 ± 0.011.
`CCOC(=O)C1=C(C)NC(C)=C(C(=O)OCC)C1c1ccccc1/C=C/C(=O)OC(C)(C)C` [Lacidipine] gave a glomerular width of 0.671 ± 0.0078.
In the case of `COc1cc(NS(=O)(=O)c2ccc(N)cc2)nc(OC)n1` [Sulfadimethoxine], the glomerular width is reported as 1.04 ± 0.014.
`CN1C(C(=O)Nc2ccccn2)=C(O)c2sccc2S1(=O)=O` [Tenoxicam] showed a glomerular width of 0.985 ± 0.022.
`Cc1ncc([N+](=O)[O-])n1CCO` [Metronidazole] showed a glomerular width of 0.928 ± 0.084.
Work on `CCCCN(CCCC)CCCOC(=O)c1ccc(N)cc1` [Butacaine] yielded a glomerular width of 0.939 ± 0.05.
`CC(Oc1ccccc1)C(=O)N[C@@H]1C(=O)N2[C@@H]1SC(C)(C)[C@@H]2C(=O)O` (stereo partly specified) [Phenethicillin potassium salt] was tested, and the glomerular width was 0.963 ± 0.057.
Work on `Cc1ccc(N(CC2=NCCN2)c2cccc(O)c2)cc1` [Phentolamine hydrochloride] yielded a glomerular width of 1.08 ± 0.02.
With `CC(=O)SCC(Cc1ccccc1)C(=O)NCC(=O)OCc1ccccc1` (stereo unspecified) [Racecadotril] the glomerular width was 0.819 ± 0.085.
With `N=C(N)NC(=N)NCCc1ccccc1` [Phenformin hydrochloride] the glomerular width was 0.978 ± 0.021.
Work on `CC(C)NC(=N)NC(=N)Nc1ccc(Cl)cc1` [Proguanil hydrochloride] yielded a glomerular width of 0.978 ± 0.0098.
Compound `CN(C)CCC(c1ccccc1)c1ccccn1` (stereo unspecified) [Pheniramine maleate] has a glomerular width of 1.07 ± 0.064.

— the supplement of paper PMC7366291
